Compounds with a hit are over-represented: about 2.6% of the library has one in this group of screens.
PABP polyA inh = blocks human PABP binding to poly(A) RNA. fluorescence polarization. calls only at 35 µM. hit rate 1% among 290,000. AID 2014;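 note: calls also rest on retests at 20 µM and on dose response follow-up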
A3G deaminase = blocks human APOBEC3G single-stranded DNA deamination; recombinant A3G, ssDNA deamination FAM/TAMRA fluorescence; inhibition, % at 20 µM; hit rate 0.28% among 330,000;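 active = inhibition of at least 40% at 20 µM, with no more than 30% in the related APOBEC3A deaminase screen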;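 note: plate controls were DMSO wells with A3G for no effect and wells lacking A3G enzyme for full effect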
PABP1 MLLE inh = inhibitors of microRNA-mediated deadenylation, human PABP1 MLLE binding. P11940. GST-MLLE / FITC-PAM2 fluorescence polarization. inhibition, % at 20 µM. hit rate 0.36% among 360,000; in the data active = inhibition above about 35%, passing the limit was not always enough;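 note: plate controls were DMSO wells with GST-MLLE for no effect and wells lacking GST-MLLE protein for full effect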
A3A deaminase = blocks human APOBEC3A ssDNA deamination; P31941; recombinant A3A, FAM/TAMRA ssDNA deamination fluorescence; inhibition, % at 20 µM; hit rate 0.41% among 330,000; AID 493011;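 active = at least 40% inhibition at 20 µM here, with at most 30% in a related deaminase screen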;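 note: plate controls were A3A with DMSO for no effect and wells lacking A3A enzyme for full effect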
PHOSPHO1 block = blocks human PHOSPHO1 phosphatase activity; recombinant PHOSPHO1, absorbance phosphatase assay; AID 1565; inhibition, % at 13.3 µM; hit rate 1.1% among 290,000; in the data active = inhibition above about 60%
Target sequence (Q8TCT1 whole entry, looked up): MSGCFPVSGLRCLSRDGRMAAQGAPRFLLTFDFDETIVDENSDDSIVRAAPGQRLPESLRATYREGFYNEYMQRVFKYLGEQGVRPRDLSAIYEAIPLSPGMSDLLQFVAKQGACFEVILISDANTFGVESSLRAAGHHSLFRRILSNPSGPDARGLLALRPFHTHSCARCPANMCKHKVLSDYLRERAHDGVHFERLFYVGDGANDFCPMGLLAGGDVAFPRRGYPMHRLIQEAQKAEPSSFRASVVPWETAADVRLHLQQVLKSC
eIF4H inh = inhibitors of RNA binding by human eIF4H | eIF4H fluorescence polarization binding assay | hit rate 0.94% among 290,000 | Q15056 | AID 2012 | inhibition, % at 35 µM;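 note: calls also rest on retests at 20 µM and on dose response follow-up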
A3A conf = APOBEC3A (human) deaminase inhibition, confirmed. recombinant A3A, ssDNA deaminase UDG fluorescence assay. AID 493151. hit rate 63% among 1,400. inhibition, % at 20 µM. shares compounds with A3A deaminase;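 active = inhibition reaching a set limit, 80% of the first screen's cutoff, at 20 µM in any replicate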;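 note: plate controls were DMSO wells with A3A for no effect and wells lacking A3A enzyme for full effect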
UDG ctr A3A = UDG inhibition in APOBEC3A counter-screen | shares compounds with A3A deaminase | inhibition, % at 20 µM | 1,000 tested, under 10 active | AID 504714 | UDG counterscreen, FAM/TAMRA uracil oligo fluorescence
Numbers without * were called inactive; i = inactive; ? = inconclusive; / = no result shown; + = active, no number. Unless noted, the rule behind the calls is not given here.

SMILES	PABP polyA inh	A3G deaminase	PABP1 MLLE inh	A3A deaminase	PHOSPHO1 block	eIF4H inh	A3A conf	UDG ctr A3A
Cc1cccc(CC(=O)N2CCC(N3CCC(C(=O)N4CCOCC4)CC3)CC2)c1	i	-5	-5	98*	-3	6	-6	-3
CCCn1nc(NC(=O)COC)c2cc3cc(C)ccc3nc21	i	28	-121	53*	-38	0	58*	-2
O=C(NC1CCCCC1)N1CCC(c2nc3ccc(Cl)cc3[nH]2)CC1	i	-3	7	40*	19	2	0	-1
COc1ccc(NC(=O)Cc2coc3cc(C)c(C(C)C)cc23)cc1S(=O)(=O)N1CCOCC1	i	11	-107	49*	2	3	10	/
Cc1ccc(C2/C(=C(/O)c3cnn(-c4ccccc4)c3C)C(=O)C(=O)N2CCCN2CCOCC2)o1 (stereo not given)	i	-10	/	-3	45	15	/	/
O=C(Nc1ccc(NC(=O)c2ccc(Cl)cc2Cl)cc1)c1cccs1	i	8	-87	54*	28	-6	41*	-2
CCOC(=O)Cc1csc(NC(=O)CN2CCCCC2)n1	i	-6	-4	-1	25	1	/	/
CN(CC(=O)Nc1cccc(S(=O)(=O)NC2=NCCC2)c1)Cc1cccc(F)c1	/	0	-5	0	/	/	/	/
Cc1cc(C)cc(NC(=O)CCc2nc3sc4c(c3c(=O)[nH]2)CCCC4)c1	/	2	-28	6	/	/	/	/
Cc1nonc1C(=O)N/N=C/c1ccc(O)c(O)c1	i	-7	-11	-2	-57	5	/	/
CC(OC(=O)CCCN=C1NS(=O)(=O)c2ccccc21)C(=O)NC1CCCCC1C (stereo not given)	i	12	-56	51*	19	-3	2	/
CCCC[n+]1c2ccccc2cc2ccccc21	+	21	-83	55*	-64	14	48*	-2
COC(C(=O)Nc1ccc(Cl)cc1C)c1ccccc1 (stereo not given)	i	12	-92	53*	11	0	12	/
COc1cccc(/C=C/C(=O)c2c(O)cc(C)oc2=O)c1O	i	-1	5	1	0	-10	/	/
Cc1cc(Nc2cccc(C(=O)O)c2)n2ncnc2n1	i	-3	-1	-3	/	-7	/	/
COc1ccc(C(=O)N2CCN(c3ccccc3Cl)CC2)cc1S(=O)(=O)NC1CC1	/	-6	-15	-4	/	/	/	/
COc1ccc2oc(C(=O)OCC(=O)NC(C)c3ccccc3)c(C)c2c1 (stereo not given)	i	-6	-3	5	12	-5	/	/
CCN(CC(=O)Nc1c(F)cccc1F)C(=O)CCNS(=O)(=O)c1ccc(C)c(C)c1	/	-9	-4	49*	/	/	5	0
Cc1ccc(N2CC(C(=O)NCc3nnnn3-c3ccc(C)c(C)c3)CC2=O)cc1 (stereo not given)	i	-3	-9	52*	7	-1	6	-14
CCSc1nc2sc3c(c2c(=O)[nH]1)CCc1ccccc1-3	i	-1	-1	1	-2	1	/	/
CCn1c(=O)c2sccc2n(CC(=O)NCCC2=CCCCC2)c1=O	i	-9	-1	-3	16	-12	/	/
COc1ccccc1CNC(=O)c1ccc(OC(C)C)cc1	i	-1	-8	5	8	4	/	/
CCC1=[N+](C)CCn2c(C)ccc21	i	27	-129	64*	69*	-1	76*	4
CC[n+]1ccccc1/C=C1\Sc2ccc(C)cc2N1C	?	24	-153	54*	/	-5	84*	-3
O=C(NC(=S)Nc1ccccc1O)c1cccnc1	i	-3	32	-5	8	4	/	/
CC[N+](C)(CC)CCC(c1ccccc1)C1CCCCC1 (stereo not given)	+	10	-121	48*	10	34	67*	-2
O=C(NC(=S)Nc1ccccc1C(=O)O)c1cncc(Br)c1	i	12	20	41*	-8	-15	18*	-3
c1ccc(Nc2ncnc3sc4c(c23)CCC4)cc1	i	-5	2	-1	12	-15	/	/

Assay outcomes from PubChem.
